Where a name gives a salt, the structure may show the parent alone. Values without a mark were called inactive.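 How the source made its calls: active = AUC significantly below DMSO controls by Student t-fit with adjusted P under 0.01; inactive = not significantly reduced.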
tested on: Haemophilus parainfluenzae; test: growth AUC normalised to DMSO control (fraction of control); higher = less growth inhibition, active = hit call of the paper; conditions: 20 µM
How it was run: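 For the AUC endpoint, growth curves were integrated by the trapezoidal rule up to the exponential-to-stationary transition and normalised to DMSO controls on the same plate. The curves came from OD578 readings taken hourly for 24 h, in three biological replicates. Pathogens had been passaged anaerobically twice and inoculated at an OD578 of 0.01 into pre-reduced mGAM plates carrying 20 μM compound and 1% DMSO, sealed with breathable membranes. Medium for Haemophilus parainfluenzae also contained hemin and NAD.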

SMILES	growth AUC normalised to DMSO control
COc1cc(OC)c(C(=O)CCCN2CCCC2)c(OC)c1 [Buflomedil hydrochloride]	1.01
O=C(O)CN(CCN(CC(=O)O)CC(=O)O)CCN(CC(=O)O)CC(=O)O [Pentetic acid]	1.02
CCN(CC)CCNC(=O)c1cc(Cl)c(N)cc1OC [Metoclopramide monohydrochloride]	0.991
CC(=O)OC[C@H]1O[C@@H]([S-])[C@H](OC(C)=O)[C@@H](OC(C)=O)[C@@H]1OC(C)=O.CCP(CC)CC.[Au+] [Auranofin]	0.189 (active)
Cc1oncc1C(=O)Nc1ccc(C(F)(F)F)cc1 [Leflunomide]	0.978
CCOC(=O)[C@H](CCc1ccccc1)N[C@@H](C)C(=O)N1[C@H](C(=O)O)C[C@@H]2CCC[C@@H]21 [Ramipril]	1.02
Cn1c(=O)c2c(ncn2CC(O)CO)n(C)c1=O (centres undefined) [Diprophylline]	0.994
NCc1ccc(S(N)(=O)=O)cc1 [Mafenide hydrochloride]	1
OCCN1CCN(CCCN2c3ccccc3C=Cc3ccccc32)CC1 [Opipramol dihydrochloride]	0.911
CCC(=O)O[C@]1(C(=O)CCl)[C@@H](C)C[C@H]2[C@@H]3CCC4=CC(=O)C=C[C@]4(C)[C@@]3(F)[C@@H](O)C[C@@]21C [Clobetasol propionate]	1.47
CC[C@H](C)[C@H](N)C1=N[C@H](C(=O)N[C@@H](CC(C)C)C(=O)N[C@H](CCC(=O)O)C(=O)N[C@H](C(=O)N[C@H]2CCCCNC(=O)[C@H](CC(N)=O)NC(=O)[C@@H](CC(=O)O)NC(=O)[C@H](Cc3cnc[nH]3)NC(=O)[C@@H](Cc3ccccc3)NC(=O)[C@H]([C@@H](C)CC)NC(=O)[C@@H](CCCN)NC2=O)[C@@H](C)CC)CS1 [Bacitracin]	0.999
CN1CCN(C2=Nc3ccccc3Oc3ccc(Cl)cc32)CC1 [Loxapine succinate]	0.969
O=C(NCC1CCCCN1)c1cc(OCC(F)(F)F)ccc1OCC(F)(F)F (centres undefined) [Flecainide acetate]	0.99
CC(N)C12CC3CC(CC(C3)C1)C2 (centres undefined) [Rimantadine hydrochloride]	0.933
Cc1cccc(Nc2ccncc2S(=O)(=O)NC(=O)NC(C)C)c1 [Torsemide]	0.978
NC(=O)c1cc[n+](CC2=C(C(=O)[O-])N3C(=O)[C@@H](NC(=O)[C@@H](c4ccccc4)S(=O)(=O)O)[C@H]3SC2)cc1 [Cefsulodin sodium salt]	0.912
O=C(Nc1cccc2c(=O)cc(-c3nnn[nH]3)oc12)c1ccc(OCCCCc2ccccc2)cc1 [Pranlukast]	0.996
CCCCCN(CCCCC)C(=O)C(CCC(=O)O)NC(=O)c1ccc(Cl)c(Cl)c1 (centres undefined) [Lorglumide sodium salt]	0.982
CN(C)CC/C=C1\c2ccccc2CSc2ccccc21 [Dosulepin hydrochloride]	0.865
CSc1ccc2c(c1)N(CCC1CCCCN1C)c1ccccc1S2 (centres undefined) [Thioridazine hydrochloride]	0.72 (active)

SMILES	growth AUC normalised to DMSO control
CCN(CC)CCNc1ccc(CO)c2sc3ccccc3c(=O)c12 [Hycanthone]	0.986
CN1[C@@H]2CC[C@H]1C[C@@H](OC(c1ccccc1)c1ccccc1)C2 [Benztropine mesylate]	1
CC(=O)O[C@H]1C(=O)[C@@]2(C)[C@H]([C@H](OC(=O)c3ccccc3)[C@]3(O)C[C@H](OC(=O)[C@H](O)[C@@H](NC(=O)c4ccccc4)c4ccccc4)C(C)=C1C3(C)C)[C@]1(OC(C)=O)CO[C@@H]1C[C@@H]2O [Paclitaxel]	1.08
CC=C(C)C(=O)OC1C(OC(C)=O)C2(CO)C(O)CC3(C)C(=CCC4C5(C)CCC(OC6OC(C(=O)O)C(OC7OC(CO)C(O)C(O)C7O)C(O)C6OC6OC(CO)C(O)C(O)C6O)C(C)(CO)C5CCC43C)C2CC1(C)C (stereo not drawn) [Beta-Escin]	1.01
CC(Oc1ccccc1)C(=O)N[C@@H]1C(=O)N2[C@@H]1SC(C)(C)[C@@H]2C(=O)O (some centres undefined) [Phenethicillin potassium salt]	0.59 (active)
CCOC(=O)c1ccc(N)cc1 [Benzocaine]	1.02
OCCN1CCN(CCCN2c3ccccc3Sc3ccc(Cl)cc32)CC1 [Perphenazine]	0.924
CC(=O)OCC(=O)[C@@]12OC(C)(C)O[C@@H]1C[C@H]1[C@@H]3C[C@H](F)C4=CC(=O)C=C[C@]4(C)[C@@]3(F)[C@@H](O)C[C@@]12C [Fluocinonide]	0.999
Clc1ccc(CO/N=C(\Cn2ccnc2)c2ccc(Cl)cc2Cl)c(Cl)c1 [Oxiconazole nitrate]	1.01
Cc1cc(C2CCCCC2)n(O)c(=O)c1 [Ciclopirox ethanolamine]	0.905
Cc1cnc(C(=O)O)c[n+]1[O-] [Acipimox]	0.94
COc1cccc2c1C(=O)c1c(O)c3c(c(O)c1C2=O)C[C@@](O)(C(=O)CO)C[C@@H]3O[C@H]1C[C@H](N)[C@H](O)[C@H](C)O1 [Doxorubicin hydrochloride]	0.979
COc1cc(C(=O)NCc2ccc(OCCN(C)C)cc2)cc(OC)c1OC [Trimethobenzamide hydrochloride]	1.05
CN1CCN(C2=Nc3cc(Cl)ccc3Nc3ccccc32)CC1 [Clozapine]	1.02
CN(C)CCCN1c2ccccc2CCc2ccccc21 [Imipramine hydrochloride]	0.923
CC(CN1c2ccccc2Sc2ccccc21)N(C)C (centres undefined) [Promethazine hydrochloride]	0.954
CCCCNc1c(C(=O)OCC)c(C)nc2c1cnn2CC [Tracazolate hydrochloride]	1.04
CN1C(C(=O)Nc2ccccn2)=C(O)c2ccccc2S1(=O)=O [Piroxicam]	1.01
CCOC(=O)C(C)(C)Oc1ccc(Cl)cc1 [Clofibrate]	1.01
